In the experiment the target is furin, P09958. Nature of the experiment: furin cleavage Z-score vs untreated control; higher = more cleavage, active = 3.5 or more, inactive = 1 or less, 8 variable residues between constant flanks. In a few lines:
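Peptides 8 residues long, fused to a cDNA oligonucleotide, were fixed to magnetic beads by the N-terminus and exposed to purified furin. The 0.01 ml reactions contained 50 mM HEPES pH 7.5 with CaCl2 and NaCl at 1:10 enzyme:substrate and ran 7.5, 15 or 30 min. For the cleavage Z-score, log counts of sequenced released DNA were compared with furin-free reactions, lowess-adjusted and scaled by median absolute deviation.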

Some of the results follow. The hit rate among all sequences tested is not known here.

Chain of furin, P09958 (P09958 whole entry, the tested form may be a part): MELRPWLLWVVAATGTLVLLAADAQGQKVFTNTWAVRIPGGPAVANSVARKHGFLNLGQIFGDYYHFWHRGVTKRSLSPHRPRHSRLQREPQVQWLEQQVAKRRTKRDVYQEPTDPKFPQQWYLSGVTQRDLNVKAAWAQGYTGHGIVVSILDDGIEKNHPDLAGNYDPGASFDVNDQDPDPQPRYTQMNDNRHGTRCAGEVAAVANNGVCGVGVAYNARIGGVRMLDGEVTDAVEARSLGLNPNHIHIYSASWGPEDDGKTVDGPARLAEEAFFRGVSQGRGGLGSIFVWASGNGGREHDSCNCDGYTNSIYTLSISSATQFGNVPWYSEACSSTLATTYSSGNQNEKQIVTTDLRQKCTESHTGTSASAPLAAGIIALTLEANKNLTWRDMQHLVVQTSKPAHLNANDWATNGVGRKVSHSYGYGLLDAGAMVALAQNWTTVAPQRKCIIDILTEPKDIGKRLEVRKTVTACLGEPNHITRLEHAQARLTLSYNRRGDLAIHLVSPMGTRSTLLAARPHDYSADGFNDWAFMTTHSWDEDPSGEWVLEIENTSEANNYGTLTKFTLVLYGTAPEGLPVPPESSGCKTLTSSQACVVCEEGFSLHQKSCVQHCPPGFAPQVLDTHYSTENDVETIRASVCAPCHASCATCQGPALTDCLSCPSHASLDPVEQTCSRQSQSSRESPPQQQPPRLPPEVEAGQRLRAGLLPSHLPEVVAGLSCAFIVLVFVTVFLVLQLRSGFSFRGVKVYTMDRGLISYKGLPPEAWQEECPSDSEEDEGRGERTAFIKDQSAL

B1: HC652 (peptide)
chain: CALITWGADTAGNASASA
Regarding B1, the “furin cleavage Z-score” value was 0.62 (inactive) (7.5 min), 1.26 (15 min) and -1.35 (inactive) (30 min).

B2: HC1263 (peptide)
chain: CAQLSAPSLKAGNASASA
Consider B2, for which the “furin cleavage Z-score” value is, setting by setting: (7.5 min) 1.12; (15 min) 0.729 (inactive); (30 min) -0.193 (inactive).

B3: FS-1952 (peptide)
chain: CARGRRSLEFAGNASASA
Turning to B3, the “furin cleavage Z-score” value is, setting by setting: (7.5 min) 4.88 (active); (15 min) 7.64 (active); (30 min) 7.06 (active).

B4: FS-3100 (peptide)
chain: CARSVRPVEFAGNASASA
For B4, the “furin cleavage Z-score” value (7.5 min) was -0.873 (inactive), the “furin cleavage Z-score” value (15 min) is -2.07 (inactive) and the “furin cleavage Z-score” value (30 min) is -1.68 (inactive).

B5: FS-2202 (peptide)
chain: CAVYRRSLGKAGNASASA
Regarding B5, the “furin cleavage Z-score” value reads like this: (7.5 min) -0.0765 (inactive); (15 min) -0.584 (inactive); (30 min) -0.11 (inactive).

B6: FS-1713 (peptide)
chain: CARGRRSLGSAGNASASA
On to B6, for which the “furin cleavage Z-score” value runs as follows: (7.5 min) 7.83 (active); (15 min) 9.89 (active); (30 min) 8.32 (active).

B7: HC1723 (peptide)
chain: CAMEECSAHLAGNASASA
Regarding B7, the “furin cleavage Z-score” value by setting is: (7.5 min) 1.16; (15 min) 1.94; (30 min) 0.224 (inactive).

B8: HC1269 (peptide)
chain: CAANHDSPDAAGNASASA
As to B8, the “furin cleavage Z-score” value reads like this: (7.5 min) -0.381 (inactive); (15 min) 0.0398 (inactive); (30 min) -1.93 (inactive).

B9: HC147 (peptide)
chain: CAEVVTWTWVAGNASASA
With B9, the “furin cleavage Z-score” value was 0.828 (inactive) (7.5 min), 0.782 (inactive) (15 min) and -0.799 (inactive) (30 min).

B10: FS-1546 (peptide)
chain: CANLGRLYRSAGNASASA
As to B10, the “furin cleavage Z-score” value runs as follows: (7.5 min) 1.72; (15 min) 0.0213 (inactive); (30 min) 0.362 (inactive).

B11: FS-1321 (peptide)
chain: CAESRRLPRSAGNASASA
With B11, the “furin cleavage Z-score” value reads like this: (7.5 min) 4.7 (active); (15 min) 3.1; (30 min) 2.83.

B12: FS-394 (peptide)
chain: CAAEGWWARSAGNASASA
B12: the “furin cleavage Z-score” value by setting is: (7.5 min) 0.0718 (inactive); (15 min) 0.063 (inactive); (30 min) -0.127 (inactive).

B13: FS-1305 (peptide)
chain: CAAPQRLPRSAGNASASA
As to B13, the “furin cleavage Z-score” value is 5.56 (active) (7.5 min), 4.41 (active) (15 min) and 3.78 (active) (30 min).

B14: FS-974 (peptide)
chain: CAAPARWPRSAGNASASA
In the case of B14, the “furin cleavage Z-score” value reads like this: (7.5 min) 8.41 (active); (15 min) 5.86 (active); (30 min) 6.73 (active).

B15: FS-678 (peptide)
chain: CAKQRRLPRSAGNASASA
Turning to B15, the “furin cleavage Z-score” value runs as follows: (7.5 min) 5.31 (active); (15 min) 3.74 (active); (30 min) 3.02.

B16: FS-994 (peptide)
chain: CAESSRLLRSAGNASASA
On to B16, for which the “furin cleavage Z-score” value was -0.56 (inactive) (7.5 min), -0.471 (inactive) (15 min) and -0.146 (inactive) (30 min).

B17: HC272 (peptide)
chain: CATPGCVPCVAGNASASA
With B17, the “furin cleavage Z-score” value (7.5 min) was -0.91 (inactive), the “furin cleavage Z-score” value (15 min) was 0.456 (inactive) and the “furin cleavage Z-score” value (30 min) was 0.199 (inactive).

B18: FS-666 (peptide)
chain: CAILNRPKRYAGNASASA
Turning to B18, the “furin cleavage Z-score” value (7.5 min) is 4.17 (active), the “furin cleavage Z-score” value (15 min) is 4.91 (active) and the “furin cleavage Z-score” value (30 min) is 4.53 (active).

B19: FS-792 (peptide)
chain: CAHHQRPKRYAGNASASA
Take B19: the “furin cleavage Z-score” value is 8.28 (active) (7.5 min), 9.17 (active) (15 min) and 7.59 (active) (30 min).

B20: HC198 (peptide)
chain: CATWAQPGYPAGNASASA
On to B20, for which the “furin cleavage Z-score” value is -0.244 (inactive) (7.5 min), 0.873 (inactive) (15 min) and -0.438 (inactive) (30 min).

B21: FS-2116 (peptide)
chain: CAWWARSVGGAGNASASA
For B21, the “furin cleavage Z-score” value reads like this: (7.5 min) 0.297 (inactive); (15 min) 0.813 (inactive); (30 min) 1.73.

B22: FS-2729 (peptide)
chain: CARNKRSKSNAGNASASA
B22: the “furin cleavage Z-score” value by setting is: (7.5 min) 7.79 (active); (15 min) 9.35 (active); (30 min) 7.37 (active).

B23: FS-1758 (peptide)
chain: CARNKRSHSGAGNASASA
With B23, the “furin cleavage Z-score” value is 5.74 (active) (7.5 min), 8.23 (active) (15 min) and 6.55 (active) (30 min).

B24: FS-2434 (peptide)
chain: CARNKKSIAVAGNASASA
Regarding B24, the “furin cleavage Z-score” value was -0.82 (inactive) (7.5 min), 0.605 (inactive) (15 min) and 1.7 (30 min).

B25: FS-1910 (peptide)
chain: CARNKRFYGGAGNASASA
Consider B25, for which the “furin cleavage Z-score” value runs as follows: (7.5 min) 0.307 (inactive); (15 min) 0.312 (inactive); (30 min) 2.91.

B26: HC2226 (peptide)
chain: CAEVVTSTMVAGNASASA
In the case of B26, the “furin cleavage Z-score” value runs as follows: (7.5 min) 1.1; (15 min) 0.363 (inactive); (30 min) 1.25.

B27: FS-2282 (peptide)
chain: CARNKKQNSQAGNASASA
Take B27: the “furin cleavage Z-score” value by setting is: (7.5 min) 1.09; (15 min) -0.5 (inactive); (30 min) -0.768 (inactive).

B28: FS-3008 (peptide)
chain: CARNKRPTFLAGNASASA
In the case of B28, the “furin cleavage Z-score” value is -0.0512 (inactive) (7.5 min), 0.819 (inactive) (15 min) and -0.221 (inactive) (30 min).

B29: FS-1911 (peptide)
chain: CARNKRSTQIAGNASASA
Take B29: the “furin cleavage Z-score” value was 10.5 (active) (7.5 min), 12.3 (active) (15 min) and 10.9 (active) (30 min).

B30: FS-1862 (peptide)
chain: CARNKRDTMVAGNASASA
Turning to B30, the “furin cleavage Z-score” value (7.5 min) is 12.3 (active), the “furin cleavage Z-score” value (15 min) was 13.2 (active) and the “furin cleavage Z-score” value (30 min) is 10.9 (active).

B31: FS-2120 (peptide)
chain: CAFRKRSHSKAGNASASA
Regarding B31, the “furin cleavage Z-score” value runs as follows: (7.5 min) -0.356 (inactive); (15 min) -1.2 (inactive); (30 min) -1.04 (inactive).

B32: FS-2497 (peptide)
chain: CARNKKSKMDAGNASASA
For B32, the “furin cleavage Z-score” value runs as follows: (7.5 min) -0.56 (inactive); (15 min) -0.669 (inactive); (30 min) -0.939 (inactive).

The record behind these values is the supplement of paper PMC3545927.
